KCNH2 3.1 block: qHTS for Inhibitors of KCHN2 3.1: Mutant qHTS | U2OS KCNH2 3.1, thallium flux FluxOr; hits give low values | 340,000 tested, 0.95% active | Potassium voltage-gated channel subfamily H member 2, brain isoform KCNH2 3.1 (human) | AID 720553, 2013 | activity change, % (tested at about 1.8 µM);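 active = maximum activity change below -70%; inconclusive = maximum activity change from -70% to -50%; inactive = maximum activity change above -50%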;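 note: thallium influx rate constant from kinetic fluorescence after stimulation buffer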
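FluxOr-based Tl+ influx in U2OS cells transduced with KCNH2 3.1 virus; rate constants normalized to DMSO controls.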
hERG WT inh: qHTS for Inhibitors of KCHN2 3.1: Wildtype qHTS; AID 720551, 2013; activity change, % at 1.84 µM; U2OS, BacMam KCNH2, thallium flux FluxOr; hits give low values; 340,000 tested, 0.37% active;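 active = maximum activity change below -70%; inconclusive = maximum activity change between -70% and -50%; inactive = maximum activity change above -50%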
Target sequence (Q12809 whole entry, looked up): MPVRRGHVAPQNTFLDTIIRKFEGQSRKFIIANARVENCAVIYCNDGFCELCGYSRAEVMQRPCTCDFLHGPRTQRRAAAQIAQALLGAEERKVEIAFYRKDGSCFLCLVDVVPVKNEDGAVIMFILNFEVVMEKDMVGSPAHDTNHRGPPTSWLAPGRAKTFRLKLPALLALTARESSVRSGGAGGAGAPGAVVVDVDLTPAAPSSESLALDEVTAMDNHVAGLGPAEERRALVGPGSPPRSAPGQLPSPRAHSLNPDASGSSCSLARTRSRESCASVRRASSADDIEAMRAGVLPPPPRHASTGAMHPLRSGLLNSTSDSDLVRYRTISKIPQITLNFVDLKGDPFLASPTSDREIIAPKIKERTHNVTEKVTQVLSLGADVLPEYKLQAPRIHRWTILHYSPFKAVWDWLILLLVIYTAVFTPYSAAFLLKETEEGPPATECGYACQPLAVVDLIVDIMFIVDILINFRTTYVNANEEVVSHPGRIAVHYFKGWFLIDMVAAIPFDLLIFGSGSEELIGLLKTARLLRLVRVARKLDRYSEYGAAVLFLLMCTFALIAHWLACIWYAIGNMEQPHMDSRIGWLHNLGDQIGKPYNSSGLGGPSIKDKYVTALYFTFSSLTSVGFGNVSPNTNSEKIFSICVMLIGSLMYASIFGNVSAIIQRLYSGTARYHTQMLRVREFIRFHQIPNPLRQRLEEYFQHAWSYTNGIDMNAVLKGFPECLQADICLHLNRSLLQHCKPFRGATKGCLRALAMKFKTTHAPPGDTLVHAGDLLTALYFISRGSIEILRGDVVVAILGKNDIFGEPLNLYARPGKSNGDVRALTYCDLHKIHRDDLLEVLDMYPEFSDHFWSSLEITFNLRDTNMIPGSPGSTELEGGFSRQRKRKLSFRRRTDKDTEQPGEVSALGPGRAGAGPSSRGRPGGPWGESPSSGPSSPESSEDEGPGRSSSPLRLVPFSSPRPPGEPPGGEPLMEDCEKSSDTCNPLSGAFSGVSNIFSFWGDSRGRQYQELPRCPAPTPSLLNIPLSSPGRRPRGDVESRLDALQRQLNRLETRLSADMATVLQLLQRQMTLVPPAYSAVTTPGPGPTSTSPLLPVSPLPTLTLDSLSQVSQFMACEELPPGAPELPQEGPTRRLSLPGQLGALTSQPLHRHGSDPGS
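U2OS cells transduced with wild-type KCNH2 virus are loaded with FluxOr dye for 45 min, and thallium flux is measured in kinetic reads before and after stimulation buffer. Rate constants are normalized to DMSO controls.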
HEK293 tox: qHTS of GLP-1 Receptor Inverse Agonists: Cytotox Screen; HEK293 cAMP-luciferase reporter cells, luminescence, 24 h; Potency, µM (titrated, usually from 38.3 µM), most hits filed as inhibitors; 410,000 tested, 0.13% active;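 note: loss of luciferase light is scored as toxicity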
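Seeding density was 200 cells/uL; after overnight-length (12 h) culture, 23 nL compounds went on for 24 h at 37 °C. Readout used a luciferase detection reagent, luminescence taken after 12 min at room temperature.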
GLP-1R agonist: qHTS of GLP-1 Receptor Agonists; HEK293 GLP-1R CRE-luciferase, luminescence, 4-6 h; cells express a hypersensitive GLP-1R form; Glucagon-like peptide 1 receptor (Homo sapiens), P43220; 380,000 tested, 0.007% active; Potency, µM (doses to about 45.6 µM), hits mostly activators; AID 624172, 2012
GLP1R inv ag: qHTS of GLP-1 Receptor Inverse Agonists (Inhibition Mode) | AID 624417, 2012 | Glucagon-like peptide 1 receptor (Homo sapiens), P43220 | Potency, µM (titrated, usually from 38.3 µM), most hits filed as inhibitors | 410,000 tested, 1.6% active | HEK293 GLP-1R CRE-luciferase, luminescence, 24 h; GLP-1R form is constitutively active; note: nearly all actives have a fitted effect of over 55% in size
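Constitutively active GLP-1R drives a cAMP-responsive luciferase in stably transfected HEK293 cells; test compounds are added after overnight (12 h) attachment and left 24 hr, and signal loss in luminescence marks inhibition.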
GLS inhibitor: qHTS for Inhibitors of Glutaminase (GLS) | 410,000 tested, 0.21% active | Potency, µM (titrated, usually from 45.5 µM), hits mostly inhibitors | Glutaminase kidney isoform, mitochondrial (Homo sapiens), O94925 | GLS enzymatic activity, qHTS titration
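Assay buffer: 45 mM KH2PO4 pH 8.2, 0.02% Tween-20. hKGA acts on L-glutamine (1 mM solution added); product glutamate is reported by an oxidase/peroxidase Amplex Red coupling, with fluorescence taken at baseline and 30 min.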
A number is an active result; . = inactive; ? = inconclusive; / = no result given. Only some compounds are listed: those with a hit (about 2.8% of all), similar ones and a draw of the others. Unless noted, calls come from the whole dose curve; as a rule, active = well fitted curve in the direction sought with a large enough effect; inconclusive = small, poorly fitted or top-dose-only effect, or another doubt; inactive = no such curve, though single readings can be large; an effect the other way counts as inactive or inconclusive.

SMILES	KCNH2 3.1 block	hERG WT inh	HEK293 tox	GLP-1R agonist	GLP1R inv ag	GLS inhibitor
CC(=NNc1nc2ccccc2s1)c1ccncn1	.	.	.	.	.	.
Cc1ccc(NC(=O)c2cc(C(C)(C)C)nn2Cc2ccccc2)cc1	.	.	.	.	4µM	.
COC(=O)C1(C(=O)OC)C[C@H](/C=C/c2ccccc2)N(Cc2ccccc2OC)[C@@H]1c1ccccc1	/	/	.	/	?	/
O=C(CNc1cccc(S(=O)(=O)N2CCCCCC2)c1)Nc1cccc([N+](=O)[O-])c1	.	.	?	.	7.08µM	.
COc1ccc(CSC(=N)N)cc1[N+](=O)[O-]	.	.	?	.	.	.
CC(=O)NC(NC(=S)Nc1ccc(C)cc1C)C(Cl)(Cl)Cl (centres undefined)	.	.	.	.	?	.
CC(NC(=O)c1ccco1)C12CC3CC(CC(C3)C1)C2 (centres undefined)	.	.	.	.	10µM	.
Cc1ccc(C(=O)c2sc(Nc3ccc(F)cc3)nc2N)c(C)c1	/	/	.	/	5.01µM	.
CCN(CC)CC#CCOC(c1ccccc1)c1ccccc1	.	.	.	.	5.6µM	.
CSc1ccc(/C=N/NC(=O)CN2CCN(Cc3ccccc3Cl)CC2)cc1	-82	.	.	.	?	.
CC(=O)c1cccc(Nc2nc(-c3ccccc3)cs2)c1	.	.	.	.	?	.
O=C(Nc1ccc(F)cc1F)N1CCN(c2ccc(Cl)c(Cl)c2)CC1	/	/	.	/	11µM	.
CCC1CCCCN1S(=O)(=O)c1ccc(NC(=O)c2ccncc2)cc1 (centres undefined)	.	.	.	.	.	.
CCc1ccccc1NC(=O)Cn1nc(C(F)(F)F)cc1C1CC1	-78	.	.	.	.	.
Oc1ccc(Nc2nc(-c3ccc(Cl)cc3)nc3ccccc23)cc1	/	/	.	/	?	.
O=S(=O)(Nc1ccccc1-c1ccccc1)c1ccccc1	.	.	.	.	6.3µM	.
Cc1ccc(-c2onc(C)c2C)cc1S(=O)(=O)N1CCCCC1	/	/	.	/	.	.
CCOC(=O)CN[C@@H](C(=O)N1CC[C@H]1C(=O)NCc1ccc(/C(N)=N/O)cc1)C1CCCCC1	/	/	/	.	/	.
Cc1ccnc(NC(=O)c2cccc(S(=O)(=O)N3CCOCC3)c2)c1	.	.	.	.	.	.
CN(Cc1ccc(Cl)cc1)C(=O)COC(=O)CSc1ccc([N+](=O)[O-])cc1	.	.	.	.	.	.
Cc1c(Cl)cccc1Nc1nc(N)nc(CN2CCc3ccccc3C2)n1	.	.	.	.	?	.
CC(C)N(CC#CCC(O)(c1ccccc1)C1CCCC1)CCO (centres undefined)	.	.	.	.	?	.
COc1ccc2[nH]c(=O)c(CN(CCCN(C)C)C(=O)Nc3ccccc3)cc2c1	.	.	.	.	?	.
CC(C)Cc1cc(CN2CCC(CO)(Cc3cccc(C(F)(F)F)c3)CC2)[nH]n1	-83	-105	?	.	?	.
COc1cc(/C=C(\C#N)C(=O)Nc2cccc(C(=O)O)c2)ccc1OCc1ccc(Cl)cc1	.	-92	.	.	.	?
